In all, about 310,000 compounds went through this assay and about 14,000 (4.5%) showed an effect of 50% or more. The effect is printed as a negative number. This excerpt belongs to a sample that is enriched for strong results.
Each compound was assayed against human ether-à-go-go-related gene (hERG) potassium channel (human, UniProt Q12809) (assay: primary screen, population patch clamp on CHO cells stably expressing hERG; higher = less effect of the substance).
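Also: peak tail current of the secondary pulse compared with the same well before compound.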

Sequence of human ether-à-go-go-related gene (hERG) potassium channel (Q12809 whole entry, looked up): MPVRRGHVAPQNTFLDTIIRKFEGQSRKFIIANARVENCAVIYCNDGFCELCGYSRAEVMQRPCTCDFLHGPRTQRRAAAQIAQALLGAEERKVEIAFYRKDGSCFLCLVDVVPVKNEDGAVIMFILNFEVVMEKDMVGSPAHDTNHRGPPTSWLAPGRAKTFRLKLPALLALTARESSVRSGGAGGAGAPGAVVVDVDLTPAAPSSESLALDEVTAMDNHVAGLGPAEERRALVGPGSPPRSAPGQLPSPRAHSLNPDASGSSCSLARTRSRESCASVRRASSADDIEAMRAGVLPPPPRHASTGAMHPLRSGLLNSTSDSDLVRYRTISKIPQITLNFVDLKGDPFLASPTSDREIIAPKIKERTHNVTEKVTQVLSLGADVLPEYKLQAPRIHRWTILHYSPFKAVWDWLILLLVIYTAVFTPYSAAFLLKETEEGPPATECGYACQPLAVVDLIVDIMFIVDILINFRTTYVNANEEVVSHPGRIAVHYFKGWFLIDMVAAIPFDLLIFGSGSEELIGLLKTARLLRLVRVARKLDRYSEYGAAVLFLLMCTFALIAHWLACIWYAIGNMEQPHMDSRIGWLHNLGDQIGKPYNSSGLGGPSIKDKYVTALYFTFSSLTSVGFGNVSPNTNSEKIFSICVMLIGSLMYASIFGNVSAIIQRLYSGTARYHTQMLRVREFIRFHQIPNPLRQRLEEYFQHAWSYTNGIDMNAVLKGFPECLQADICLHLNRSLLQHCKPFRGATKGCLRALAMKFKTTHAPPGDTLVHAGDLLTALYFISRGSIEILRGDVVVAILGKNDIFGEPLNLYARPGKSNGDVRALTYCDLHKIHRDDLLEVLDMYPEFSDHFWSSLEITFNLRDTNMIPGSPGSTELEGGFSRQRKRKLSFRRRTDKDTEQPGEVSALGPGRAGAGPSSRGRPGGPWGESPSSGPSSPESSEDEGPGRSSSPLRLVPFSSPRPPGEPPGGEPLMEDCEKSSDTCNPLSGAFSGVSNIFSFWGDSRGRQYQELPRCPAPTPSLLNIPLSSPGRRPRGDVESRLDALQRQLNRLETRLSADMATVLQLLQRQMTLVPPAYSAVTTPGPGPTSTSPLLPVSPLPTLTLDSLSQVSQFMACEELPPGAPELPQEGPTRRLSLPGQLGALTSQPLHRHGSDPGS

Compound	hERG current change (%, negative = inhibition) at 10uM
Nc1ncncc1-c1ccc2ccccc2c1	-7.48%
CC(/C=N/NC(=O)c1c(Br)cnn1C)=C\c1ccccc1	-13%
CCN1CCN(S(=O)(=O)c2ccc(C(=O)Nc3sc4c(c3C(N)=O)CCN(CC)C4)cc2)CC1	12.4%
O=C(c1ccc(Cn2cc(Cl)c([N+](=O)[O-])n2)cc1)N1CCN(Cc2ccccc2)CC1	-12.5%
Cc1cc2oc(C(=O)N3CCN(CCc4ccccn4)CC3)c(C)c2cc1C	-21.2%
Cc1ccc(-c2csc(NC(=O)C3=NN(C4CCS(=O)(=O)C4)C(=O)CC3)n2)cc1 (stereo not drawn)	-3.9%
CCc1cc(S(=O)(=O)N2CCN(C(=O)c3ccco3)CC2)ccc1OC	1.76%
CCOc1ccc(CN2CCN(CC3CC3)CC2CCO)cc1 (stereo not drawn)	-67.1%
CC(C)c1nnc(NC(=O)CCC(=O)NCc2ccccc2Cl)s1	11.2%
CCOC(=O)N1CCN(CCC(=O)Nc2ccc(OC)cc2)CC1	-1.76%
Cc1ccc2c(c1)N(C(=O)CCC(=O)NCCCN1CCN(C)CC1)CCO2	-5.06%
NC(N)=N/N=C/c1c(Cl)cccc1Cl	-10.3%
O=c1c2ccccc2nc2n1CCC2	13.6%
O=C(Nc1c2c(nn1-c1ccccc1)CS(=O)(=O)C2)c1ccccc1Br	-0.51%
CCC(c1nnnn1Cc1ccc(F)cc1)N1CCN(C2CCCCC2)CC1.Cl (stereo not drawn)	-53%
CCOc1ccc(C(=O)NCCCN(CC)CC)cc1	-51.8%
CC1CC(C)CN(CC(O)COc2ccc3c(c2)CCC3)C1.Cl (stereo not drawn)	-53.2%
CC1CCN(C(=O)C(C)OC(=O)CSc2ccc([N+](=O)[O-])cc2)CC1 (stereo not drawn)	-50.1%
Cc1cc(NC(=O)CN2C(=O)CC(c3ccco3)Sc3ccccc32)no1 (stereo not drawn)	-61.8%
Cc1ccc(S(=O)(=O)Nc2cccc(C(=O)NCC3CCCO3)c2)cc1F (stereo not drawn)	2.12%

Compound	hERG current change (%, negative = inhibition) at 10uM
CN(C)CCN(C(=O)c1ccc2c(c1)OCCO2)c1nc2cc3c(cc2s1)OCO3.Cl	-41.9%
COc1ccc(OC)c(NC(=O)c2cccc(Cn3cc(Br)c([N+](=O)[O-])n3)c2)c1	-13.9%
COc1ccccc1CNC(=O)C(=O)NCC1OCCN1C(=O)c1cccs1 (stereo not drawn)	3.96%
CN(CC(=O)Nc1ccccc1Cl)C(=O)COC(=O)CN1C(=O)NC2(CCCC2)C1=O	9.31%
Cc1cc[n+](CC(=O)c2ccc3c(c2)OCCO3)cc1.[Br-]	-22.2%
CCC1(C)Cc2c(sc3nc(SC)nc(NCCN(C)C)c23)CO1 (stereo not drawn)	-42.9%
Cc1ccc(CSCC(=O)N/N=C/c2cccc(OC3CSC3)c2)cc1	11.4%
CCN(CCNC(=O)C1CCN(S(=O)(=O)CC)CC1)c1ccccc1	-16.9%
Cc1cc(-c2nn(-c3ccccc3F)cc2CN2CCCC(CO)C2)c(C)s1 (stereo not drawn)	-7.33%
CCN(CC)CCNC(=S)NC(=O)c1cn(-c2ccccc2)nc1-c1ccc(OC)cc1	-27.3%
O=C(CSc1nnc(-c2ccccn2)n1-c1ccccc1)Nc1ccc2c(c1)OCO2	1.81%
CC(=O)N/C(=C\c1ccccc1)C(=O)OCc1ccc(C)cc1	-19.9%
Cn1c(=O)c2c(nc(NCc3ccc4c(c3)OCO4)n2C)n(C)c1=O	-13.1%
CC(C)(C)c1cc(CCC(=O)NCc2ccccn2)cc(C(C)(C)C)c1O	-10.1%
COc1ccc(-c2csc(N(C)C(=O)c3cccs3)n2)cc1	-0.276%
CC(=O)Nc1ccc2c(c1)CCc1ccccc1-2	15.1%
CCOC(=O)CN(C(=O)Cn1nnc(-c2ccc(C)cc2)n1)C(CC)C(=O)NC1CCCC1 (stereo not drawn)	-8.67%
CCN(CC)c1ccc(CNc2nc3ccccc3n2CCN2CCCCC2)cc1	-74.5%
Cc1ccc(NC(=S)N(CCCN2CCN(C)CC2)Cc2cccs2)cc1	-51.3%
CC(/C=N/NC(=O)c1ccccc1F)=C\c1ccccc1	12.7%

Compound	hERG current change (%, negative = inhibition) at 10uM
O=C(Nc1ccccc1)c1cc(S(=O)(=O)Nc2cccnc2)ccc1Cl	-3.06%
O=C(NCc1ccco1)c1ccc(CS(=O)(=O)c2cccc(C(F)(F)F)c2)o1	-60.3%
COC(=O)C1C(=O)C2=C(CC1C)NC(=O)CC2c1cccc(C)c1 (stereo not drawn)	-12.6%
O=C(Nc1cccc(Cl)c1)OCc1cn(-c2ccccc2)nn1	-52.6%
CC(C)C(NC(=O)c1ccccc1F)C(=O)OCC(=O)c1ccc(F)cc1 (stereo not drawn)	-9.49%
Cc1cccc(-c2cc3nc(C)cc(C)n3n2)c1	2.6%
Cc1cnc(C(=O)OCC(=O)NCCc2ccccc2)cn1	-3.4%
CCC(=O)c1cc(F)c(N2CCN(C(=O)Cc3ccccc3)CC2)cc1C	-58.9%
Fc1ccc(Br)cc1C1C=C(c2ccc(Br)s2)Nc2ncnn21 (stereo not drawn)	9%
COc1ccc(/C=C/C(=O)OCC(=O)c2c(N)n(C)c(=O)n(C)c2=O)cc1	5.38%
COC(=O)c1ccc(-n2cnc(Cl)n2)c(F)c1	-7.27%
CN1CCN(c2ccccc2NC(=O)c2cccs2)CC1	-47.5%
CCCn1c(N)c(N(CCOC)C(=O)c2cccc(S(=O)(=O)N3CCCc4ccccc43)c2)c(=O)[nH]c1=O	3.29%
CN(C)CCCNC(=O)c1cc(C(=O)c2c(Cl)cccc2Cl)c[nH]1	-9.62%
CCC(=O)c1ccc(N2CCCCC2)c(F)c1	8.26%
CC(C)c1ncc(S(=O)(=O)c2ccc(C(F)(F)F)cn2)c(N)n1	11.6%
CCOC(=O)CC1CCCCN1Cc1cn[nH]c1-c1ccc(F)cc1F (stereo not drawn)	-64.8%
O=C(CCCOc1ccccc1)Nc1cccc(C(=O)O)c1	12.6%
CC(=O)c1cccc(NCC(=O)Nc2cccc(S(=O)(=O)N3CCCCC3)c2)c1	-31.6%
CNC(=O)C(=O)NCCN1CCN(S(=O)(=O)c2ccc3ccccc3c2)CC1	29.3%

— paper PMC4336329 (PLoS ONE, 2015)
